IMPase Li inh – qHTS Assay for Identifying the Cell-Membrane Permeable IMPase Inhibitors: Potentiation with Lithium | AID 1457, 2008 | CHO-M1 cells, IP1 TR-FRET (IP-One), carbachol + lithium | Potency, µM (highest dose often 59.4 µM), without a hit: at the top dose activity, negative = IMPase inhibition, actives largely listed as inhibitors | 210,000 tested, 0.35% active;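 also: IP1 builds up when IMPase is blocked and the TR-FRET signal falls; potency is read from the fitted curve at half-maximal effect; plate controls were basal vehicle for no effect and high inhibitor control for full effect; nearly all actives have a fitted effect of over 50% in size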
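Steps: plate 2000 CHO-M1 cells per well and culture 16–30 h; add compound and lithium; incubate 30 min, 37C; add d2-IP1 tracer and Eu cryptate anti-IP1 antibody in lysis buffer; read after 10 min at room temperature.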
PNC inhibitor – High Content Assay for Compounds that inhibit the Assembly of the Perinucleolar Compartment. PC3M PTB-GFP, PNC prevalence imaging, 16 h; active compounds read low. activity change (PNC), negative = inhibition, % at 10 µM. 140,000 tested, 3.1% active;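 active = readout at or below -70, meaning at least 70% loss of cells showing the perinucleolar compartment, a nuclear body marking cancer cells; inconclusive = readout between -30 and a set limit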;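 also: plate controls were DMSO wells for no effect and camptothecin positive control wells for full effect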
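Compounds are pinned in duplicate onto adhered PC3M cells stably expressing GFP-tagged PTB and incubated 16 h at 37 C. Cells are then fixed, nuclei stained with Hoechst, and PNC-positive cells counted.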
ALDH1A1 inh – qHTS Assay for Inhibitors of Aldehyde Dehydrogenase 1 (ALDH1A1). Aldehyde dehydrogenase 1A1 (Homo sapiens), P00352. Purified ALDH1A1, NADH fluorescence, propionaldehyde substrate. Potency, µM (titrated, usually from 75.3 µM), without a hit: at the top dose activity, negative = inhibition, usual class: inhibitors. 220,000 tested, 7.3% active. AID 1030, 2008; active = well fitted inhibition curve with a large enough effect, not every such curve was filed as active; inconclusive = small, poorly fitted or top-dose-only effect, or another doubt; inactive = no such curve, though single readings can be large or run the other way;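 also: potency is read from the fitted curve at half-maximal effect; plate controls were no enzyme wells and a reference inhibitor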
HPGD inh – qHTS Assay for Inhibitors of HPGD (15-Hydroxyprostaglandin Dehydrogenase); 15-hydroxyprostaglandin dehydrogenase [NAD(+)] (Homo sapiens), P15428; AID 894, 2007; purified HPGD, NADH fluorescence kinetic, PGE2 substrate; Potency, µM, inactives show at the highest dose activity change, negative = inhibition, hits mostly inhibitors; 150,000 tested, 4.3% active; active = well fitted inhibition curve with a large enough effect, not every such curve was filed as active; inconclusive = small, poorly fitted or top-dose-only effect, or another doubt; inactive = no such curve, though single readings can be large or run the other way; also: potency is read from the fitted curve at half-maximal effect
Target sequence (P15428 whole entry, looked up): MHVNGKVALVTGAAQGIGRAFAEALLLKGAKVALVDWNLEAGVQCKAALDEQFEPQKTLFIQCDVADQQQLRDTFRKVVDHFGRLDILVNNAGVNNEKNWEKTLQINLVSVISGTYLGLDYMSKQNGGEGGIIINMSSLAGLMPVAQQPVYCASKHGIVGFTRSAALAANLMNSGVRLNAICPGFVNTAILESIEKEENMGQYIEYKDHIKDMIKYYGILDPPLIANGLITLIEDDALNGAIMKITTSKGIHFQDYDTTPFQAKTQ
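NADH formation kinetics: reaction with 30 uM PGE2 and 1 mM NAD+ (final), 20 nM enzyme, Tris-HCl pH 8 with Tween 20, after 15 min compound preincubation at room temperature. Fluorescence change, last versus first of five reads.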
IMPase cell inh – qHTS Assay for Identifying the Cell-Membrane Permeable IMPase Inhibitors. Inositol monophosphatase 1 (Rattus norvegicus), P97697. CHO-M1 cells, IP1 accumulation, HTRF TR-FRET ratio. inhibition (IP1 accumulation), % at 46.1 µM. 120,000 tested, under 10 active; active = well fitted curve in the direction sought with a large enough effect in the signal ratio, not every such curve was filed as active; inconclusive = small, poorly fitted or top-dose-only effect, or a change in a side signal; inactive = no such curve, though single readings can be large or run the other way; the % refers to the signal ratio;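 also: cells stimulated with carbachol in lithium chloride buffer; plate controls were DMSO basal wells for no effect and reference inhibitor wells for full effect; higher means more IMPase inhibition seen as more IP1 and lower FRET ratio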
Target sequence (P97697 whole entry, looked up): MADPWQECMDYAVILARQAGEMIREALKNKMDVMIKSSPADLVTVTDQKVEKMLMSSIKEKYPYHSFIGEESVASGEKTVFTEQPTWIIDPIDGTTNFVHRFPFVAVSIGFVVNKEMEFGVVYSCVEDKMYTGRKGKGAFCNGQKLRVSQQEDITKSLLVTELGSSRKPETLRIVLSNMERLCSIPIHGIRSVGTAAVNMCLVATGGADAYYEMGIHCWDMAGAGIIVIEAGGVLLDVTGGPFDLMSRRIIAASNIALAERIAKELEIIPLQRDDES
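Elevated IP1 in lysates lowers TR-FRET signal (665/620 ratio and 620 channel reported). Cells were CHO-M1, given carbachol (50 uM as added) plus 50mM LiCl, pH 7.4, 30 min, 37C; compounds titrated up to 46 uM; AC50 by Hill equation.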
12-hLO inh – qHTS Assay for Inhibitors of 12-hLO (12-human lipoxygenase); Potency, µM (highest dose often 57.1 µM), for inactives: top-dose activity change, negative = inhibition, usual class: inhibitors; 150,000 tested, 0.12% active; Polyunsaturated fatty acid lipoxygenase ALOX12 (Homo sapiens), P18054; purified 12-hLO, xylenol orange hydroperoxide absorbance; also: potency is read from the fitted curve at half-maximal effect; nearly all actives have a fitted effect of over 55% in size
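Hydroperoxide output read as Fe(III)-xylenol orange absorbance, 573-to-405 nm ratio, after 30 min reaction with 40 uM arachidonic acid. Enzyme: 150 nM purified human 12hLO, 15 min compound preincubation; 25 mM Hepes pH 7.0, room temperature.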
Numbers without * were called inactive; ? = inconclusive; · = no result shown; [ ] = remark or other dose. Sampled rows, rich in hits. Any-hit rate of the full collection: about 11%. Unless noted, calls follow the shape of the dose curve; as a rule, active = well fitted curve in the direction sought with a large enough effect; inconclusive = small, poorly fitted or top-dose-only effect, or another doubt; inactive = no such curve, though single readings can be large; an effect the other way counts as inactive or inconclusive. Unless noted, % is scaled to controls: 0 for no effect and ±100 for the full control effect.

SMILES	IMPase Li inh	PNC inhibitor	ALDH1A1 inh	HPGD inh	IMPase cell inh	12-hLO inh
COc1ccccc1NC(=O)CN1C(=O)C(C)SC(C)C1=O (configuration not stated)	-3%	-99*	9%	-3%	-8	0%
Cc1cc([N+](=O)[O-])nn1CCCC(=O)Nc1sc2c(c1C(N)=O)CCCC2	-4%	-3	7%	4.5µM*	-4	1%
CC(=O)N[C@@H](CSC(=O)[C@]1([C@@H](O)C(C)C)NC(=O)[C@H](C)[C@@H]1O)C(=O)O	-9%	·	11%[13.5 µM]	-7%	·	-1%[0.00818 µM]
O=C(/C=C/c1ccc(Br)o1)NCc1ccccc1	-1%	·	6.3µM*	·	·	·
COc1cc(OC)cc(C(=O)Nc2ccc(S(=O)(=O)Nc3cc(C)nc(C)n3)cc2)c1	38%[38.3 µM]	4	5µM*	-28%	-3	4%
CCOC(=O)c1ccc(CC(=O)c2ccc(O)c(O)c2O)o1	7%	·	10µM*	·	·	·
Cc1ccsc1/C=C1\SC(=S)N(CC2CCCO2)C1=O (configuration not stated)	23%	·	1µM*	·	·	·
COc1ccc(N=C2SC(CC(=O)Nc3ccccc3)C(=O)N2CCN2CCOCC2)cc1 (configuration not stated)	-2%	·	2%	·	·	·
Cc1onc(-c2ccccc2)c1C(=O)N1CCCN(C(=O)c2c(-c3ccccc3)noc2C)CC1	29%[38.3 µM]	-7	-1%	-11%	11	-1%
O=S(=O)(c1ccc2c(c1)OCCO2)N1CCC(c2nc3ccc(Cl)cc3[nH]2)CC1	52%[38.3 µM]	-14	?	-19%	10	-10%
Cc1ccc(C2CC(=O)Oc3c(C(C)C)ccc(C)c32)cc1 (configuration not stated)	10%	·	5%	-1%	·	-5%[0.00818 µM]
CC(C)(C)S(=O)(=O)c1ccc(S(=O)(=O)C(C)(C)C)s1	-4%	110	7%	-8%	-4	6%
NC(=O)c1ccc(NC(=S)NCc2ccco2)cc1	-1%	·	?	·	·	·
O=C(Nc1ccc(F)cc1)c1sc(Cl)nc1-c1ccccc1	5%	-12	-6%	-10%	·	-3%
C=CCN(CC=C)S(=O)(=O)c1ccc(NC(=S)NC(=O)c2ccco2)cc1	32%[38.3 µM]	-18	22µM*	-14%	22	-25%
CCc1nnc(NS(=O)(=O)c2ccc(NC(=S)NC(=O)c3ccc(OC)cc3)cc2)s1	10%	-24	18µM*	?	9	?
CC(C)CCNC(=O)c1ccc(CSCc2cccc(F)c2)o1	43%[38.3 µM]	-3	?	14µM*	-4	-3%
c1ccc(CSc2n[nH]c(-c3ccco3)n2)cc1	13%[38.3 µM]	?	-5%	13µM*	?	-1%
O=C(/C=C/c1ccccc1)c1cc(Br)ccc(=O)c1O	-19%[38.3 µM]	-21	7.1µM*	20µM*	-4	?
CCN(CC)c1ccc(NC(=O)C2CC3CCC2C3)cc1 (configuration not stated)	46%[38.3 µM]	1	13µM*	18µM*	7	-9%
COc1ccc(NC(=O)c2sc3nc(C)c(C(=O)Nc4ccc(C)cc4C)c(-c4sccc4C)c3c2N)cc1	·	·	·	·	3	·
CCOc1ccc(NC(=O)CN2CCN(CC(=O)Nc3cccc(F)c3)CC2)cc1	25%[38.3 µM]	57	18µM*	7%	-5	-2%
C=CC[C@](C)(O)c1ccccc1	9%	·	1%	-2%	·	-2%
COc1ccccc1CNc1ccnc(-c2ccccc2CN(C)C)n1	-1%	·	-5%	·	·	·
Cc1cccc(NC(=O)c2sc3nc(-c4ccc(F)cc4)cn3c2C)n1	14µM*	?	?	?	-3	-4%
O=C(c1ccncc1)N1CCC2(CCN(Cc3ccccc3)CC2)CC1	37%	·	5%	-10%	·	3%
CCOC(=O)c1cccc(NC(=O)COc2ccc3c(C)cc(=O)oc3c2)c1	·	·	·	·	-2	·
CCOC(=O)C1CCN(C(=O)c2ccc3c(c2)N=C(CC)c2cc(C)ccc2S3)CC1	·	·	·	·	18	·

Screening results: PubChem BioAssay, National Center for Advancing Translational Sciences (NCATS)
